Measurements published in PubChem BioAssay AID624297 (National Center for Advancing Translational Sciences (NCATS), 2012).
Where “and” joins values, the source holds several entries; their conditions need not be identical. Equal entries are not always repeated. Among all 340,000 compounds or so, about 6,200 (1.8%) were called active. Inconclusive results (about 10%) are left out. The call rests on the fitted dose curve; in most records, active means well fitted activation curve with a large enough effect; inconclusive means small, poorly fitted or top-dose-only effect; inactive means no such curve, though single readings can be large or run the other way. The sample as a whole holds a higher share of actives than the screen did. More than one record can exist for a structure, and the calls need not agree.

Test: A quantitative high throughput screen for small molecules that induce DNA re-replication in SW480 colon adenocarcinoma cells. Further: nearly all actives have a fitted effect of over 55% in size. On re-replication activation: % of control where 0% means no effect.
Details: Hoechst DNA content imaging, 48 h; series mostly up to 46.1 µM
Outline: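 250 cells/well; 23 nL cpd via pin tool; 48 hr, 37 C, 5% CO2; Hoechst 40 min; imager read of total nuclear intensity, ex 405/em 500-530 nm.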
Potency means the concentration at half of the fitted maximal effect.

Potency, active:
CCN(CC)C(=O)c1sc2nc(-c3ccccc3)ccc2c1N 20.6 µM
O=C(NC1=CC(=O)c2ccccc2C1=O)c1ccccc1 5.8 µM
NC(=O)c1ccc(NC(=O)COC(=O)c2c3c(nc4ccccc24)/C(=C\c2ccc4c(c2)OCO4)CCC3)cc1 7.31 µM
CCOc1ccc2nc(Nc3nc4ccc(NC(C)=O)cc4s3)sc2c1 18.4 µM
Cc1ccc2nc3c(cc(C(=O)NCCc4ccccc4)c(=N)n3CC3CCCO3)c(=O)n2c1 (configuration not stated) 11.6 µM
c1ccc2cc3c(NCCN4CCOCC4)ccnc3cc2c1 10.3 µM
COc1ccc(C2=Nn3c(nnc3-c3ccccc3OC)SC2)cc1OC1CCCC1 2.31 µM
Cc1ccc(S(=O)(=O)C2(S(=O)(=O)c3ccc(C)cc3)CCCC2)cc1 4.47 µM
Cc1ccc(NC(=O)C2CCC(C(C)(C)C)CC2)cc1S(=O)(=O)N1CCOCC1 (configuration not stated) 14.6 µM
CC1(C)CC(=O)C(C2c3ccccc3S(=O)(=O)c3ccccc32)C(=O)C1 4.11 µM
Cc1cc(=O)oc2cc(OCC3CC(c4ccccc4Cl)=NO3)ccc12 (configuration not stated) 3.66 µM

Potency, inactive and 11.6 µM (active):
COC(=O)Cc1csc(/N=C/c2c(O)n(-c3cccc(C(F)(F)F)c3)c(=O)c3ccccc23)n1

Potency, inactive:
Cc1ccc(NC(=O)c2c(NC(=O)CCC(=O)O)sc3c2CCCCC3)cc1
C[C@H]1CN([C@@H](C)CO)C(=O)Cc2cc(NS(C)(=O)=O)ccc2O[C@@H]1CN(C)CC1CC1
OCCNc1nc(Nc2ccc(Cl)c(Cl)c2)nc2ccccc12
O=[N+]([O-])c1cc2ccccc2nc1-c1ccccc1
CC(C)CN1CC(C)C(=O)N(c2ccccc2)C1=S (configuration not stated)
Cc1cc(C(=O)OCC(=O)N2C(C)CCCC2C)c2ccccc2n1 (configuration not stated)
COCc1cc(C)nc2sc(C(=O)NC3CCCCC3)c(N)c12
O=C(COC(=O)COc1cc(Cl)c(Cl)cc1Cl)NC1CC1
Cc1cccn2c(=O)c3cc(C(=O)NC4CCCCC4)sc3nc12
O=C(Cn1cnc2ccccc2c1=O)NNC(=O)c1ccccc1F
COc1ccc(/C=N/NC(=O)C2CC2)c(OC)c1OC
CCNC(=S)N1CCN(S(=O)(=O)c2ccc(Cl)s2)CC1
COc1ccc(-c2cc(C(F)(F)F)nc(NCc3cccnc3)n2)cc1
Cc1nc(N2CCOCC2)nc2c1CCCC2
N=C1c2ccccc2-c2ccccc21
CCc1c(Nc2ccccc2C)nc(N)[nH]c1=O
CNc1nc(-c2ccccc2)cc(-c2ccccc2)n1
O=C(COC(=O)c1ccccc1O)NCc1ccco1
COc1ccccc1-c1nc(SC)n[nH]1
Cc1cc(NC(=O)c2cc3ccccc3o2)no1
COc1ccc(CC(=O)NC(C)c2ccc(Cl)c(Cl)c2)cc1S(=O)(=O)N1CCOCC1 (configuration not stated)
Nn1c(SCC(=O)NC2CCCc3ccccc32)nnc1C1CC1 (configuration not stated)
Cc1cc([N+](=O)[O-])ccc1NS(=O)(=O)c1ccccc1
CCN(C(=O)CSc1cccc[n+]1[O-])c1ccccc1
Oc1ccccc1/C=N/n1c(-c2cccs2)n[nH]c1=S
N#Cc1cccc(NC(=O)COC(=O)c2ccccc2C(=O)c2ccc(Cl)c([N+](=O)[O-])c2)c1
O=C1N[C@@H](c2ccccc2)COC(=O)[C@H](Cc2ccc(F)cc2)C/C=C\C[C@@H]1CC(=O)N(CCO)Cc1ccccc1
COc1cccc(NC(=O)CN(C)C(=O)/C=C/c2cn(-c3ccccc3)nc2-c2cccs2)c1
CC(=O)c1cc(CN2CCC(C(=O)Nc3cccc(-c4cscn4)c3)CC2)cs1
Cc1nc(N)sc1-c1ccccc1
CCOc1cc(C=NNC(=O)CCCC(=O)NN=Cc2ccc(O)c(OCC)c2)ccc1O
COc1ccc(C(=O)N2CC3(C)CC2CC(C)(C)C3)cc1OC (configuration not stated)
COC(=O)C1=C(C)NC(=O)CC1c1ccccc1OC (configuration not stated)
CC(C)N(C(=O)[C@H]1C[C@H](CC(=O)NCCC2=CCCCC2)C(=O)N2CCc3c([nH]c4cc(CCC(=O)N(C)C)ccc34)[C@]12C)C(C)C
COc1ccccc1C(=O)COC(=O)COc1ccc(C#N)cc1
COc1cc(/C=C2\Oc3ccc(C#Cc4ccc(O)cc4)cc3C2=O)cc(OC)c1
O=C(CNC(=O)c1cccnc1)N/N=C/c1cccnc1
Cc1cccc(-n2ncc3c(=O)[nH]c(SCC(=O)Nc4cc(C)on4)nc32)c1
COc1ccc(-c2ccc(Nc3ccc(S(=O)(=O)N4CCCC4)cc3)nn2)cc1OC
CC1(C)CC(=O)C(CC(=O)N2CCC(Cc3ccccc3)CC2)C(=O)C1
O=C(COC(=O)C1CCCO1)Nc1nc(-c2ccc(F)cc2)cs1 (configuration not stated)
Cc1cc(C)nc(N/N=C/c2ccc([N+](=O)[O-])o2)n1
CC(C)(C)OC(=O)C1=C(CO)CS[C@@H]2[C@H](NC(=O)Cc3ccccc3)C(=O)N12
O=C(CNC(=O)c1ccco1)NNC(=O)c1ccc(Br)cc1
Cc1cc(C)nc(N/N=C/c2ccncc2)n1
Cc1c(NC(=O)c2cccnc2)c(=O)n(-c2ccccc2)n1C
O=C(C(Cl)Cl)N1CCN(c2ccccn2)CC1

re-replication activation, inactive:
CCCCN(C)C(=O)C1CCN(Cc2ccccn2)CC1 -0.529% [at 9.22 µM]
C#CCOCCOCCOCCNc1nc(N2CCN(C(=O)Cn3cc(CCO)nn3)CC2)nc(N2CCN(C(=O)[C@H](CCCCN)n3cc(CCCC)nn3)CC2)n1 7.81% [at 9.22 µM]
CCN(CC)C(=O)[C@H]1C[C@H](CC(=O)NCC23CC4CC(CC(C4)C2)C3)C(=O)N2CCc3c([nH]c4cc(CCC(=O)N(C)C)ccc34)[C@]12C 25.4% [at 9.22 µM]
